Source: PubChem (Broad Institute)
aSyn UTR act – Activators working through SNCA 5'UTR binding (MLPCN). alpha-synuclein 5'UTR reporter, activators screen. activity score, % (tested at 7.5 µM), hits read low. AID 1814. 300,000 tested, 7.1% active; in the data active means activity score below about -60%
* marks the source's active call; other numbers are inactive results. Only a sample is shown.

SMILES	aSyn UTR act
C#Cc1cccc(NC(=O)CSc2nnc(-c3ccc(C(F)(F)F)cn3)o2)c1	-124*
N/C(=N\OC(=O)Cc1ccccc1)c1ccc(Br)cc1	-80*
CCN(C(=O)COC(=O)c1cc(-c2ccc3cc(OC)ccc3c2)nc2ccccc12)C1CCS(=O)(=O)C1 (stereo unspecified)	67
CSc1ccc(-c2nnn(Cc3ccccn3)n2)cc1	-146*
O=C(Nc1nnc(C23CC4CC(CC(C4)C2)C3)s1)c1ccco1	-89*
Nc1c(-c2ccc(Cl)cc2)nnn1-c1ccccc1	-159*
CN(C)/C=C1\Oc2ccc3ccccc3c2C1=O	-116*
CCOC(=O)c1sc(NC(=O)c2ccc(CC)s2)nc1C	-133*
COc1cccc(NC(=S)N/N=C2/CCCCc3ccccc32)c1	-178*
O=C(Nc1ccc(/C=C/c2nc3ccccc3o2)cc1)c1c(F)cccc1F	-171*
COc1ccccc1Nc1nc(-c2sc(NC(=O)c3cccc(Cl)c3)nc2C)cs1	-86*
C/C(=N\NC(=O)c1cccc(N/N=C(\C)c2ccco2)c1)c1ccco1	-81*
Cc1nc(S(=O)(=O)N(C)c2ccccc2)c(C#N)c(C)c1Cl	-77*
COc1ccc(S(=O)(=O)Nc2cc3c(C(C)=O)c(C)oc3c3ccccc23)cc1	82
CCCC(=O)Nc1sc2c(c1C#N)CCCCC2	-167*
C=CCNC(=O)COc1ccc(Br)cc1Cl	-103*
N#Cc1c(NC(NC(=O)c2ccco2)C(=O)c2ccccc2)sc2c1CCCC2 (stereo unspecified)	-77*
COc1ccc(N=C2NC(=O)/C(=C/c3ccco3)S2)cc1	-127*
CC(=O)n1cc(N(C(=O)CCl)c2ccc(Cl)cc2)c2ccccc21	103
NNc1nc2c(F)cccc2s1	-281*
Cc1nc2cc(NC(=O)N3c4ccccc4CC3C)ccc2o1 (stereo unspecified)	-104*
Cc1ccc(-c2csc3nc4c5ccccc5c(NCCCN(C)C)nn4c(=O)c23)cc1	116
Cc1cccc(C(=O)Nc2ccc3c(c2)ncn3C)c1	-112*
Cc1ccnc(NC(=O)c2ccc(Br)s2)c1	-115*
O=C(NCCC1CCCCN1S(=O)(=O)c1cccs1)C(=O)Nc1ccc(F)cc1 (stereo unspecified)	-87*
SMILES	aSyn UTR act
CCC1CCCCN1CC(O)Cn1c2ccccc2n2c(=O)cc(C)c(C#N)c12 (stereo unspecified)	-64*
O=C(/C=C/c1cccc([N+](=O)[O-])c1)Nc1ccc(Cl)cn1	-92*
COc1cc(C(=O)N2CCN(c3cc(Cl)ccc3Cl)CC2)cc(OC)c1OC	89
Cc1c(C)c2ccc(OCC(=O)c3ccccc3)cc2oc1=O	-80*
Cc1ccc(N2CCN(C(=O)c3cn(CC4CCCCC4)nn3)C(C)C2)cc1 (stereo unspecified)	-154*
O=C(COc1ncnc2ccccc12)c1ccc2c(c1)OCCO2	-88*
CC(C)(C)NC(=O)C(c1ccncc1)N(Cc1ccco1)C(=O)c1ccc(-c2ccccc2)[nH]1 (stereo unspecified)	-83*
CCn1c(C)nc2cc(-c3nc4n(n3)Cc3ccccc3-4)ccc21	87
COc1ccc(C2CC(C)(c3ccc(OC)cc3)Nc3ccccc3N2)cc1 (stereo unspecified)	-192*
Cc1cc(C(=O)CSc2nnc(N)s2)c(C)n1C1CC1	-88*
Cn1c(N2CCOCC2)c(/C=N/OC(=O)c2ccc(F)cc2)c2ccccc21	73
CCOC(=O)c1cnc2c(C(=O)OCC)cnn2c1N	-63*
CC(=O)Oc1cccc(C(=O)Nc2ccc(NC(=O)c3cccs3)cc2)c1	-106*
O=c1c2c3c(sc2nc2n1CCCCC2)CCCCC3	-153*
O=c1[nH]c2ccccc2nc1/C=C(\O)c1cccs1	-174*
CCCCCN1C(=O)/C(=C/c2c(N3CCc4ccccc4C3)nc3ccccn3c2=O)SC1=S	-94*
N#C/C(=C/c1cccs1)c1nc2ccccc2[nH]1	-201*
COc1ccc(NS(=O)(=O)c2cccc(C(=O)N/N=C/c3cn(-c4ccccc4)nc3-c3ccc(OC)cc3)c2)cc1	-85*
CCOc1ccc2oc(C(=O)NCC3CCCO3)c(C)c2c1 (stereo unspecified)	-100*
CCOc1ccc(NC(=S)Nc2cccc3ccccc23)cc1	-63*
O=C(CSc1nnc(-c2ccc(O)cc2)o1)Nc1ccccc1Br	-132*
COc1ccc(N=Cc2nc(-c3ccco3)oc2O)cc1	-111*
C/C(=N\NC(=O)COc1ccc(C(C)(C)C)cc1)c1ccc(-n2ccnc2)cc1	-133*
Cc1nc2c(ccc3c2ccc2nc(C)sc23)s1	-113*
O=C(Nc1ccc(Cl)cc1)c1sccc1-n1cccc1	-66*
SMILES	aSyn UTR act
CCCS(=O)(=O)N1CCCC(C(=O)Nc2ccc3c(c2)CCC3)C1 (stereo unspecified)	-71*
CC(/C=C/c1ccccc1)=N/NC(=O)c1cnccn1	-120*
O=c1cc(-c2ccc(O)c(O)c2)oc2cc(O)cc(O)c12	-207*
COc1ccc2cnn(-c3ccc(OC(F)(F)Cl)cc3)c(=O)c2c1OC	-70*
O=c1[nH]c2ccccc2nc1-c1cccs1	-152*
COc1cccc(-c2nc3sc4c(c3c(=O)[nH]2)CCCCC4)c1	-267*
CCC(C)Nc1nc(-c2ccc3c(c2)NC(=O)CO3)cs1 (stereo unspecified)	-112*
O=C(CSc1nc2ccccc2[nH]1)Nc1nc(-c2ccc(Br)cc2)cs1	-76*
Cc1cc(C)n2nc(-c3cccc(Br)c3)cc2n1	-114*
Brc1csc(/C=N/Nc2nc3ccccc3s2)c1	-275*
Cc1ccc(OCc2cc(C(=O)N3CCC(C(O)C(C)C)CC3)no2)cc1C (stereo unspecified)	-80*
O=C(Nc1ccc2oc(-c3ccncc3)nc2c1)c1ccccc1F	-135*
C=CCn1c(SCc2ccc(C#N)cc2)nnc1-c1cccc(OC)c1	58
Cc1ccc(/C=N/Nc2ncnc3nc[nH]c23)cc1	-63*
N#CC1=C(SCC(=O)Nc2ccccc2)NC(=O)CC1c1ccco1 (stereo unspecified)	-141*
Cc1cccc(N=C2NN=C(c3c(C)[nH]c4ccccc34)CS2)c1	-90*
CC(=O)Nc1cccc(NC(=O)c2cc3ccccc3o2)c1	-92*
CCOC(=O)N/N=C/c1cccc(Cl)c1Cl	-97*
CNc1nnc(-c2ccc(OC)cc2)s1	-75*
COc1ccc2nc(NC(=O)C34CC5CC(CC(NC(C)=O)(C5)C3)C4)sc2c1	-94*
NC(=O)c1oc2ccccc2c1NC(=O)c1nc2ccccc2s1	-121*
COc1ccccc1NC(=O)C(=O)Nc1ccccn1	-167*
O=C(Nc1ccccc1)c1cnc[nH]1	-68*
CCOc1ccccc1-c1nc(-c2cccc(Br)c2)no1	-135*
CCC(=O)NCCc1nc2cc(NC(=O)c3cccc([N+](=O)[O-])c3)ccc2n1C	-70*
SMILES	aSyn UTR act
Cc1ccc(C(=O)Nc2cccc(-c3ccc(N4CCOCC4)nn3)c2)cc1C	-73*
Cn1nnnc1N=N/C(=N/Nc1ccccc1)c1ccccc1	104
O=C(Nc1ccc(N2CCCCC2)c(Cl)c1)c1ccc2c(c1)OCCO2	-132*
CCCCn1nc(NC(=O)COC)c2cc3cc(OC)ccc3nc21	-78*
COc1ccc(CC(=O)O/N=C(\N)c2ccccn2)cc1	-76*
COc1ccc(-c2ccc(-c3nnn(CC(C)=O)n3)cc2)cc1	-189*
O=C(Nc1ccc(Cl)cc1)c1csc(-c2ccccc2)n1	-68*
COC(=O)Cc1csc(Nc2ccccc2Cl)n1	-86*
Cc1ccc(SCC(=O)Nc2cccc(C)c2)cc1	-135*
COc1ccc(N/C=C/C(=O)c2cc(OC)c(OC)c(OC)c2)cc1	60
